In PubChem BioAssay (NCATS) one finds Potency data, which are given here for 26 compounds.

Records with an inconclusive call do not appear. Active and inactive are the calls of the source. Calls come from the whole dose curve; as a rule, active = well fitted inhibition curve with a large enough effect; inconclusive = small, poorly fitted or top-dose-only effect; inactive = flat fitted curve, though single readings scatter.

Test in all cases: qHTS profiling for inhibitors of Plasmodium falciparum proliferation (AID 504749); note: nearly all actives have a fitted effect of over 60% in size
Details in all cases: P. falciparum in erythrocytes, SYBR Green DNA, 72 h; series mostly up to 28.7 µM

Experiment [1] concerns HB3. In outline:
(§1)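 Quantitative HTS: compounds pinned into medium, infected erythrocytes added (0.3% parasitemia, 2.5% hematocrit), 72 h culture at 37 C under 5% CO2. Saponin/Triton lysis with SYBR Green I, overnight RT, then fluorescence read.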

Experiment [2] has as its system ICS. The method in brief: as §1
The subject of experiment [3] is JCK. The method in brief: as §1
The test system of experiment [4] is N140. In outline:
as §1

Experiment [5] relates to P93_24. The method in brief: as §1
Experiment [6] has as its system P94_40. The method in brief:
as §1

Experiment [7] relates to PAD. In outline:
as §1

For experiment [8], the system named is PC15. In outline: as §1
The subject of experiment [9] is PC49. The method in brief:
as §1

Experiment [10] has as its system PC26. In outline: as §1
Potency is the fitted concentration of half-maximal effect.

For the compound `CN=C(NC#N)Nc1ccc(C2=NNC(=O)C[C@@H]2C)cc1`, the Potency entry in [1], in experiment [2], in [3], in [4], in experiment [5] and in experiment [6] was “inactive” in each case. Also, the Potency result in [7], in experiment [8] and in [9] was “inactive” throughout.
As for `C[C@]12O[C@H](C[C@]1(O)CO)n1c3ccccc3c3c4c(c5c6ccccc6n2c5c31)CNC4=O`, the Potency in experiment [1] was 0.447 µM (active); in experiment [2] it was 0.112 µM (active); in experiment [3] it was 4.47 µM (active); in experiment [4], 0.282 µM (active); in [5], 0.355 µM (active); in experiment [6], 0.282 µM (active). Further, the Potency in experiment [7] was 0.251 µM (active); in experiment [8], 0.447 µM (active); in experiment [10], 0.239 µM (active); in [9], 0.891 µM (active).
`CCCCCC(CC)COC(=O)CC(C(=O)OCC(CC)CCCC)S(=O)(=O)O` (configuration not stated): the Potency entry in experiment [1], in [2], in experiment [3], in experiment [4], in [5] and in [6] was “inactive” in each case. Also, the Potency result in experiment [7], in [8] and in experiment [9] was “inactive” in each case.
In the case of `Cc1c(C)c2c(c(C)c1O)CC[C@@](C)(CCC[C@@H](C)CCC[C@@H](C)CCCC(C)C)O2`, the Potency result in experiment [1], in [2], in experiment [3], in experiment [4], in [7] and in experiment [8] was “inactive” throughout. Besides, the Potency result in experiment [10] and in experiment [9] was “inactive” throughout.
In the case of `C=CCSSSCC=C`, the Potency result in experiment [1], in experiment [2], in experiment [3], in experiment [4], in experiment [6] and in [7] was “inactive” each time. The Potency result in experiment [8], in experiment [10] and in experiment [9] was “inactive” in each case.
Take `Clc1cc(Cl)c(OCC#CI)cc1Cl`: the Potency is 7.94 µM (active) in experiment [2]; 10 µM (active) in experiment [4]; 7.94 µM (active) in experiment [5]; 11.2 µM (active) in [6]; 11.2 µM (active) in experiment [7].
For `COc1cc(-c2ccc(-[n+]3nc(-c4ccccc4)nn3-c3ccc([N+](=O)[O-])cc3)c(OC)c2)ccc1-[n+]1nc(-c2ccccc2)nn1-c1ccc([N+](=O)[O-])cc1`, the Potency in experiment [2] was 8.91 µM (active); in experiment [6], 10 µM (active); in experiment [10], 15.1 µM (active).
Regarding `CCN(CC)CCOc1ccc(-c2nc3cc(Cl)ccc3s2)cc1`, the Potency result in [1], in [3], in experiment [4], in [10] and in experiment [9] was “inactive” throughout.
On to `COCC(=O)Nc1cc(Sc2ccccc2)ccc1N=C(NC(=O)OC)NC(=O)OC`, for which the Potency result in [1], in experiment [3], in experiment [4], in [5], in experiment [6] and in experiment [7] was “inactive” throughout. In addition, the Potency result in experiment [8] and in experiment [9] was “inactive” throughout.
Turning to `CCOc1ccc2c(c1)C(C)=CC(C)(C)N2`, the Potency entry in experiment [1], in experiment [3], in experiment [4], in experiment [5], in experiment [6] and in [7] was “inactive” in each case. In addition, the Potency result in experiment [8], in [10] and in experiment [9] was “inactive” throughout.
`NC1C2CN(c3nc4c(cc3F)c(=O)c(C(=O)O)cn4-c3ccc(F)cc3F)CC12` (configuration not stated): the Potency entry in experiment [10] was “inactive”.
With `COC(=O)C1=C(C#N)NC(C)=C(C(=O)OC(C)C)C1c1cccc([N+](=O)[O-])c1` (configuration not stated), the Potency in experiment [1] is 10 µM (active); in experiment [2], 7.94 µM (active); in experiment [4], 7.94 µM (active); in [5] it was 12.6 µM (active); in [7], 10 µM (active); in experiment [8], 10 µM (active). Also, the Potency in [10] is 13.5 µM (active); in experiment [9], 12.6 µM (active).
`CCCCC(=O)O[C@]1(C(=O)CO)[C@H](C)C[C@H]2[C@@H]3CCC4=CC(=O)C=C[C@]4(C)[C@@]3(F)[C@@H](O)C[C@@]21C`: the Potency entry in experiment [1], in experiment [3], in experiment [6] and in experiment [9] was “inactive” throughout.
In the case of `Nc1c(Br)cc(Br)cc1CNC1CCC(O)CC1` (configuration not stated), the Potency result in experiment [1], in [3], in [4], in experiment [5], in [6] and in [7] was “inactive” each time. Also, the Potency entry in experiment [8], in experiment [10] and in experiment [9] was “inactive” throughout.
With `CCCCC(CC)COC(=O)CC(C(=O)OCC(CC)CCCC)S(=O)(=O)O` (configuration not stated), in experiment [10], the Potency result was “inactive”.
Regarding `CCCCCCOc1ccc(C(=N)N(CCCC)CCCC)c2ccccc12`, the values for the Potency in [2], in experiment [6] and in experiment [8] were 2.82 µM (active), 12.6 µM (active) and 10 µM (active), respectively. In addition, the Potency result in experiment [5] was “inactive”.
As for `CC[C@@]1(O)C(=O)OCc2c1cc1n(c2=O)Cc2cc3c([N+](=O)[O-])cccc3nc2-1`, the Potency in [2] is 5.01 µM (active); in [4], 8.91 µM (active); in [5], 7.94 µM (active); in [6], 5.01 µM (active).
On to `CCOC(=O)C1=CC2(CC)CCCN3CCc4c(n1c1ccccc41)C32` (configuration not stated), for which the Potency in experiment [1] is 12.6 µM (active); in [2], 10 µM (active); in experiment [4], 8.91 µM (active); in experiment [5], 7.94 µM (active); in [6], 12.6 µM (active); in experiment [7], 11.2 µM (active). Also, the Potency in [8] is 11.2 µM (active).
With `CCCCCCCCCCCCCC[n+]1ccc(C)cc1`, the Potency was 3.55 µM (active) in [1]; 1.58 µM (active) in experiment [2]; 7.08 µM (active) in [4]; 3.55 µM (active) in experiment [5]; 4.47 µM (active) in [6]; 3.55 µM (active) in experiment [7]. The Potency in experiment [8] was 4.47 µM (active); in experiment [10] it was 4.78 µM (active).
For `O=C(O)CN(CCN(CC(=O)O)CC(=O)O)CC(=O)O`, the Potency entry in experiment [1], in experiment [3], in [4], in [5], in experiment [6] and in experiment [7] was “inactive” in each case. The Potency result in experiment [8], in experiment [10] and in experiment [9] was “inactive” each time.
As to `COC(C(=O)C(O)C(C)O)C1Cc2cc3cc(OC4CC(OC5CC(O)C(O)C(C)O5)C(O)C(C)O4)c(C)c(O)c3c(O)c2C(=O)C1OC1CC(OC2CC(OC3CC(C)(O)C(O)C(C)O3)C(O)C(C)O2)C(O)C(C)O1` (configuration not stated), the Potency was 0.1 µM (active) in experiment [1]; 0.1 µM (active) in experiment [2]; 0.199 µM (active) in experiment [4]; 0.178 µM (active) in [5]; 0.126 µM (active) in experiment [6]; 0.224 µM (active) in [7]. Besides, the Potency was 0.501 µM (active) in experiment [8] and 2.69 µM (active) in experiment [10]. The Potency entry in experiment [9] is “inactive”.
As for `CN1C(=O)CN2CCc3ccccc3C2c2cc(Cl)ccc21` (configuration not stated), the Potency result in experiment [1], in experiment [3], in experiment [6], in [8] and in experiment [9] was “inactive” throughout.
As for `CCOc1ccc(N=Nc2ccc(N)cc2N)cc1`, the Potency result in experiment [1], in experiment [3], in experiment [4], in experiment [8], in experiment [10] and in experiment [9] was “inactive” each time.
`Nc1c(N=Nc2ccc(-c3ccc(N=Nc4cc(S(=O)(=O)O)c5ccccc5c4N)cc3)cc2)cc(S(=O)(=O)O)c2ccccc12`: the Potency entry in [1], in experiment [2], in experiment [4], in [5], in experiment [6] and in [7] was “inactive” throughout. For the same compound, the Potency result in [8], in [10] and in experiment [9] was “inactive” in each case.
Take `CC(=O)Oc1cc(C)c(OC(C)=O)c2ccccc12`: the Potency is 6.31 µM (active) in experiment [2], 7.94 µM (active) in experiment [5], 4.47 µM (active) in [8] and 7.57 µM (active) in experiment [10].
As to `CO[C@H](C(=O)[C@@H](O)[C@@H](C)O)C1Cc2cc3cc(O[C@H]4C[C@@H](O[C@H]5C[C@@H](O)[C@H](O)[C@@H](C)O5)[C@@H](O)[C@@H](C)O4)c(C)c(O)c3c(O)c2C(=O)[C@H]1O[C@H]1C[C@@H](O[C@H]2C[C@@H](O[C@H]3C[C@](C)(O)[C@H](O)[C@@H](C)O3)[C@H](O)[C@@H](C)O2)[C@H](O)[C@@H](C)O1` (some centres not stated), the Potency in [1] is 0.1 µM (active); in experiment [2], 0.0794 µM (active); in experiment [4] it was 0.126 µM (active); in [5], 0.112 µM (active); in experiment [6], 0.112 µM (active); in experiment [7] it was 0.158 µM (active). Besides, the Potency was 0.316 µM (active) in experiment [8], 3.01 µM (active) in experiment [10] and 0.708 µM (active) in experiment [9].
